Bioassay records from PubChem.
Rows were chosen to be rich in hits. Some 2.2% of all compounds tested hit in one or more screens of this group.
APP 5UTR inh: APP translation inhibition | SH-SY5Y APP 5'UTR-luciferase reporter, luminescence | inhibition, % at 2 µM | 190,000 tested, 0.82% active;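 active = inhibition above a set limit, derived from the sample mean plus 3 SD, cut at about 45% in these data; inconclusive = one replicate passes the limit while the other fails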
BaF3 parental: counter-screen for JAK2V617F inhibitors: parental Ba/F3 viability inhibitors; CellTiter-Glo ATP luminescence; inhibition, % at 5.6 µM; 220,000 tested, 1.1% active; AID 1486;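 active = inhibition above a per-campaign cutoff, the mean inhibition of all tested compounds plus 3 SD, cut at about 27% in these data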
IEC-6 cytotox: IEC-6 cytotoxicity, counter-screen for KLF5 inhibitors; luminescence viability; inhibition, % at 5 µM; 290,000 tested, 0.78% active; in the data active = inhibition above about 22%
KLF5 inhibitor: inhibitors of KLF5 expression; DLD-1 KLF5 promoter-luciferase reporter, luminescence; inhibition, % at 5 µM; 290,000 tested, 0.23% active; AID 1700;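 active = inhibition above a per-plate limit of that plate's mean compound inhibition plus 3 SD, cut at about 60% in these data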;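 also: higher means less KLF5 promoter-driven luciferase light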
aSyn UTR inh: 5' untranslated region of α-synuclein, MLPCN primary screen | inhibition, % (tested at 7.5 µM) | 300,000 tested, 0.82% active | alpha-synuclein 5'UTR reporter, inhibitor activity; in the data active = inhibition above about 60%; inconclusive = no clear call, values can overlap the other calls;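 also: H4 neuroglioblastoma cells stably carrying SNCA 5'UTR luciferase fusion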
Ba/F3 V617F tox: loss of viability in JAK2V617F-driven Ba/F3 cells. Ba/F3 EpoR-JAK2V617F viability, ATP luminescence. inhibition, % at 5.6 µM. 220,000 tested, 1.1% active;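 active = inhibition above the campaign mean plus 3 SD over all tested compounds, cut at about 24% in these data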;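 also: cytokine-independent growth of Ba/F3 cells driven by EpoR plus mutant JAK2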
Of the large screens only hits and unclear results are named; the others gave an inactive call.

Nc1[nH]n2c(=O)cc(-c3ccccc3)nc2c1N=Nc1ccccc1	aSyn UTR inh 68
CCOc1ccc(-c2cc(CCCC(=O)Nc3cc(OC)ccc3OC)no2)cc1	aSyn UTR inh 83
O=C(Nc1ccc(F)cc1)Nc1cc(OCC(F)(F)F)cc(OCC(F)(F)F)c1	aSyn UTR inh 86
c1ccn2cc(-c3ccc4c(c3)OCCO4)nc2c1	aSyn UTR inh 98
CCOC(=O)C1=C(CNCc2ccc(C)cc2)NC(=O)NC1c1ccc(OC)cc1 (configuration not stated)	BaF3 parental 28, Ba/F3 V617F tox 52
Cc1cc(C)c2c(c1)/C(=N\N=c1\sc3ccccc3n1C)C(=O)N2	BaF3 parental 39 (no result: APP 5UTR inh)
NC(=O)CSc1oc(-c2ccco2)nc1S(=O)(=O)c1ccc(F)cc1	none (no result: APP 5UTR inh, BaF3 parental, Ba/F3 V617F tox)
CC(=O)Nc1ccc(OCc2cccc3ccccc23)cc1	aSyn UTR inh 92.1 (no result: APP 5UTR inh, BaF3 parental, Ba/F3 V617F tox)
COc1ccccc1N=c1oc2cc(O)ccc2cc1C(N)=O	BaF3 parental 34, Ba/F3 V617F tox 32
Cc1ccc(C2OC(=O)C=C2c2ccccc2)cc1 (configuration not stated)	none (no result: APP 5UTR inh, BaF3 parental, IEC-6 cytotox, KLF5 inhibitor, Ba/F3 V617F tox)
CNc1nc(-c2ccc3c(c2)CCN3C(=O)CC(C)(C)C)c(C)s1	none
COc1ccc(/C=N/Nc2nc3ccccc3[nH]2)cc1OC	none
O=C(N=Nc1c(O)[nH]c2ccc(Br)cc12)c1cc(-c2cccs2)nc2ccccc12	aSyn UTR inh 81.4
Cc1ccc2c(c1)C(=O)C(=O)N2CCOc1ccccc1	APP 5UTR inh 79, BaF3 parental 87, IEC-6 cytotox 91, Ba/F3 V617F tox 92
Cc1cccc2sc(NNC(=O)c3ccc(S(=O)(=O)N4CC(C)CC(C)C4)cc3)nc12 (configuration not stated)	aSyn UTR inh 81
Cc1ccc2c(c1)-c1nc3ccccc3cc1C2=NC1CCCCC1	none (no result: aSyn UTR inh)
CCCOC(c1ccccc1)(c1ccc(C(F)(F)F)cc1)C(Oc1nc(C)cc(C)n1)C(=O)O (configuration not stated)	KLF5 inhibitor 69.8, aSyn UTR inh inconclusive (no result: APP 5UTR inh, BaF3 parental, Ba/F3 V617F tox)
CC(C)c1ccc(N2C(=O)CC(NNC(=O)c3cccnc3)C2=O)cc1 (configuration not stated)	none (no result: APP 5UTR inh)
CN(C)c1ccc(/C=N/NC(=O)COc2ccccc2)cc1	none
COC(=O)C1=C(N)Oc2cc(C)n(CC3CCCO3)c(=O)c2C1c1ccccc1OC (configuration not stated)	none
Cc1cc2ccccn2c1C(=O)c1cccc([N+](=O)[O-])c1	none
CCOc1ccc(N=c2cc(-c3ccc(OC)cc3)oc3ccccc23)cc1	BaF3 parental 71.1
OCc1cn(-c2ccccc2)nc1-c1ccc(-c2nn(-c3ccccc3)cc2CO)cc1	none
O=c1c2ccccc2nnn1Cc1ccc2ccccc2c1	BaF3 parental 89.3
Cn1c2c(c(=O)[nH]c1=O)C(c1cccc(O)c1)C1=C(N2)c2ccccc2C1=O (configuration not stated)	Ba/F3 V617F tox 35 (no result: aSyn UTR inh)
Cc1ccccc1NC(=O)Cn1nnc(C(=O)NCc2ccco2)c1N	none
CCCCCCCOC(=O)C[N+](C)(C)CCOC1CC2CCC1(C)C2(C)C (configuration not stated)	BaF3 parental 85, Ba/F3 V617F tox 101
CC(=O)Nc1ccc(NC(=O)CN(c2cccc([N+](=O)[O-])c2)S(C)(=O)=O)cc1	aSyn UTR inh 69
CN(C)c1ccc(C(CNC(=O)c2cccs2)N(C)C)cc1 (configuration not stated)	none (no result: APP 5UTR inh, BaF3 parental, Ba/F3 V617F tox)
c1ccc(Sc2ccccc2CN2CCCC2)cc1	aSyn UTR inh 85 (no result: APP 5UTR inh, BaF3 parental, IEC-6 cytotox, KLF5 inhibitor, Ba/F3 V617F tox)
COc1ccc(/C=c2/sc3n(c2=O)C(c2ccccc2OC)C2=C(N=3)c3ccccc3CC2)cc1O (configuration not stated)	APP 5UTR inh 84, BaF3 parental 29, aSyn UTR inh 94
CC1(C)C2CCC1(C)C(OCCNCCOC(=O)Nc1ccccc1)C2 (configuration not stated)	none (no result: APP 5UTR inh)
Cc1sc(NC(=O)CCCC(=O)O)c(C(N)=O)c1-c1ccccc1	APP 5UTR inh 49, aSyn UTR inh inconclusive
CSCCC(=O)Nc1nc(-c2ccccn2)cs1	none (no result: aSyn UTR inh)
COc1ccc(CCNC(=O)CCn2c(=O)c3cccn3c3ccc(F)cc32)c(OC)c1OC	none (no result: APP 5UTR inh, BaF3 parental, Ba/F3 V617F tox)
CC(C)CCNc1nc(N)c([N+](=O)[O-])c(NCC2CCCO2)n1 (configuration not stated)	aSyn UTR inh 62
COc1ccc(C(=O)Nc2ccc(C)cn2)c(OC)c1	aSyn UTR inh 115
C=C(C)COc1ccc(-c2[nH]ncc2-c2ccccc2OC)c(O)c1	none
Cc1cc(NC(=O)CSC2=NS(=O)(=O)c3ccccc3N2)no1	none (no result: APP 5UTR inh, BaF3 parental, IEC-6 cytotox, KLF5 inhibitor, Ba/F3 V617F tox)
O=C1C=CC(O)(c2cc(=O)c3c(O)cc(O)cc3o2)C=C1	BaF3 parental 47, Ba/F3 V617F tox 44
COC(=O)C1=C(N)Oc2cc(N(C)C)ccc2C1c1ccccc1OC (configuration not stated)	APP 5UTR inh 66, aSyn UTR inh 83
Nc1nc(NCC(=O)O)nc(NC2CCCCC2)c1[N+](=O)[O-]	none (no result: APP 5UTR inh, BaF3 parental, Ba/F3 V617F tox)
COc1cc2c(cc1OC)C(C)N(C(=O)CCNC(=O)c1ccccc1)CC2 (configuration not stated)	none (no result: APP 5UTR inh, BaF3 parental, Ba/F3 V617F tox)
Cc1ccc(/C=C2\SC(=S)N(CCCC(=O)Nc3ccccc3C(=O)O)C2=O)cc1	aSyn UTR inh 67.6 (no result: APP 5UTR inh, BaF3 parental, Ba/F3 V617F tox)
Cc1cccc(OCC(O)Cn2c(=N)n(CCN3CCCCC3)c3ccccc32)c1 (configuration not stated)	BaF3 parental 55, Ba/F3 V617F tox 25
CN1CCN(c2ccccc2/C=C2/C(=O)Nc3ccccc32)CC1	none (no result: APP 5UTR inh, BaF3 parental, Ba/F3 V617F tox)
O=c1[nH]cnc2c1ncn2[C@@H]1O[C@H](CO)[C@@H](O)[C@H]1O	none
Cc1ccc(NC(=O)c2ccc(OCC3CCCO3)cc2)nc1 (configuration not stated)	none (no result: APP 5UTR inh, BaF3 parental, IEC-6 cytotox, KLF5 inhibitor, Ba/F3 V617F tox)
O=C1NC(=O)/C(=C\c2ccc(Oc3cnccn3)cc2)S1	none
CCOc1ccc(Cc2nc(N)nc(N)n2)cc1	none
Cc1ccc(-c2noc(CNC(=O)COc3ccccc3C)n2)cc1	none (no result: APP 5UTR inh, BaF3 parental, Ba/F3 V617F tox)
Cc1ccc(/C=C2\SC(=S)N(CCCC(=O)Nc3ccc(O)cc3)C2=O)cc1	aSyn UTR inh 103.6 (no result: APP 5UTR inh)
Cn1cnnc1Sc1nc([N+](=O)[O-])nn1C	none
O=C(Nc1ccc(NC(=O)c2cc3ccccc3o2)cc1)c1ccc2c(c1)OCCO2	APP 5UTR inh 67, aSyn UTR inh 71
O=C(CCC(=O)N1CCOc2ccc(Cl)cc21)NCCN1CCOCC1	none (no result: APP 5UTR inh, BaF3 parental, Ba/F3 V617F tox)
COC(CNC(=O)CCc1c(C)nc2c(-c3ccc(F)cc3)c(C)nn2c1C)OC	APP 5UTR inh 55.0
Cc1ccc(-c2ccc(/C=C3\SC(N4CCOCC4)=NC3=O)o2)cc1	IEC-6 cytotox 102
CCc1nc2ccccc2c(C(=O)O)c1C	none
Cc1cccc(NC(=S)NC(NC(=O)c2ccco2)C(Cl)(Cl)Cl)c1 (configuration not stated)	APP 5UTR inh 58
CC1CCCN(S(=O)(=O)c2cc3c4c(c2)C(C)C(=O)N4CCC3)C1 (configuration not stated)	none (no result: APP 5UTR inh, BaF3 parental, Ba/F3 V617F tox)
NS(=O)(=O)c1ccc(CNC(=O)/C=C/c2ccco2)cc1	BaF3 parental 56, Ba/F3 V617F tox 93 (no result: APP 5UTR inh)
O=C1C(Cl)=C(Nc2ccccc2)C(=O)c2ccccc21	APP 5UTR inh 95.7
CC(C1CCN(Cc2cn(C)nc2-c2cccc(Cl)c2)CC1)N1CCOCC1 (configuration not stated)	BaF3 parental 49
C=C(C)COc1ccc(-c2n[nH]c(C)c2-c2ccc(Br)cc2)c(O)c1	APP 5UTR inh 67.0
NC(=NCCc1c[nH]c2ccccc12)NC(=O)c1ccc(F)cc1	none (no result: APP 5UTR inh)
